# Measurements published in publication PMC7862700, “An all-to-all approach to the identification of sequence-specific readers for epigenetic DNA modifications on cytosine”.
# What was measured:
# Assay in all cases: DAPPL (digital affinity profiling via proximity ligation, sequencing); 10 mM Tris-HCl pH 7.5, 50 mM NaCl, 1 mM DTT, 4% glycerol, room temperature, 30 min; GST-TFs on glutathione beads, 16-mer random dsDNA library, 0.1% formaldehyde crosslink after washing; high values mean tight binding
# Conditions in all cases: protein: recombinant; tags: N-terminal GST; dsDNA, one strand shown
# [1] = biological target: ETV1 (Homo sapiens, UniProt P50549 1-477)
# Procedure, shortened: (§1)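 Binding signal is given per hexamer as its read frequency for a factor divided by its frequency in the tag-only sample. GST-fused human transcription factors were expressed in yeast, captured on glutathione beads, barcoded with DNA and pooled with that sample, then incubated with 200 nmole of a 16-mer random double-stranded DNA library in Tris/NaCl/DTT/glycerol buffer for 30 min at room temperature. The pools were then washed, crosslinked, proximity-ligated, amplified by PCR and sequenced on an Illumina NextSeq500.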
# [2] = biological target: T1, ERF (Homo sapiens, UniProt P50548 1-548)
# T1 sequence: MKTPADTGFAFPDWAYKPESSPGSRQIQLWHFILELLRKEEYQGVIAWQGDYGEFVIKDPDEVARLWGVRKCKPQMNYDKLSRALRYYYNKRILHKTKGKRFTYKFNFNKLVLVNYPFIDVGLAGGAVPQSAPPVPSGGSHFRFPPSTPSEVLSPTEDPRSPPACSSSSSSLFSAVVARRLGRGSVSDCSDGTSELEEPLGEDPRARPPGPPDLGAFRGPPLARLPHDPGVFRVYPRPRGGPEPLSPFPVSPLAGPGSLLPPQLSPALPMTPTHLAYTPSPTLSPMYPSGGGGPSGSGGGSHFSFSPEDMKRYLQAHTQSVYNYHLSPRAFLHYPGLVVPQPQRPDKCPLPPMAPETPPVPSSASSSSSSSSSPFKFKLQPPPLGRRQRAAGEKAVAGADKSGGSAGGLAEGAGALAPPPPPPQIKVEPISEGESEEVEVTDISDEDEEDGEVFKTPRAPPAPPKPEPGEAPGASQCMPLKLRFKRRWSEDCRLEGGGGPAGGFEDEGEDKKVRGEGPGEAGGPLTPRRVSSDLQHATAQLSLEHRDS
# Procedure, shortened: as §1
# [3] = biological target: T2, ETV3L (Homo sapiens, UniProt Q6ZN32 1-361)
# T2 sequence: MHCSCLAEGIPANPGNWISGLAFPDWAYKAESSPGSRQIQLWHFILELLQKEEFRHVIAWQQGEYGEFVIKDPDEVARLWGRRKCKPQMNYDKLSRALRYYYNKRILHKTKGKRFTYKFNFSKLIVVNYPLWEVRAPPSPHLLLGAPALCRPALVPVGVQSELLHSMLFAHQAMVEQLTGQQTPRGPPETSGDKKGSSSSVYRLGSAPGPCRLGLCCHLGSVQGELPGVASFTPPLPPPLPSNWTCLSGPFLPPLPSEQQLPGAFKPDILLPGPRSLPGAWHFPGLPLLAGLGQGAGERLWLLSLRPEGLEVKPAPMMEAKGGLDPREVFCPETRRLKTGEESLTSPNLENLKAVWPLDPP
# Procedure, shortened: as §1
# [4] = biological target: T3, ETS2 (Homo sapiens, UniProt P15036 1-469)
# T3 sequence: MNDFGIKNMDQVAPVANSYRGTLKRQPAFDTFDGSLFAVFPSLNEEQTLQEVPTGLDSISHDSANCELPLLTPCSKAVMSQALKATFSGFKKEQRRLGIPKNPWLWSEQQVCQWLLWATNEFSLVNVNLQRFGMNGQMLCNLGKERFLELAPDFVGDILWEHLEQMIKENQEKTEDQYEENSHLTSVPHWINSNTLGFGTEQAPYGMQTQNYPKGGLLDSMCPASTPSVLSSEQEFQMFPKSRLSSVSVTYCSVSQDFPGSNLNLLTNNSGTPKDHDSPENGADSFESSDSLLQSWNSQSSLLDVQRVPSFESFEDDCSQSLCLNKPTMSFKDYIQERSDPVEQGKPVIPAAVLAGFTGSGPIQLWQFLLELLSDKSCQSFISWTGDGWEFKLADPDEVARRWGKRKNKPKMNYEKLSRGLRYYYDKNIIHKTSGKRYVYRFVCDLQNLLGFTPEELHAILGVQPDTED
# Procedure, shortened: as §1
# [5] = biological target: T4, SPDEF (Homo sapiens, UniProt O95238 1-335)
# T4 sequence: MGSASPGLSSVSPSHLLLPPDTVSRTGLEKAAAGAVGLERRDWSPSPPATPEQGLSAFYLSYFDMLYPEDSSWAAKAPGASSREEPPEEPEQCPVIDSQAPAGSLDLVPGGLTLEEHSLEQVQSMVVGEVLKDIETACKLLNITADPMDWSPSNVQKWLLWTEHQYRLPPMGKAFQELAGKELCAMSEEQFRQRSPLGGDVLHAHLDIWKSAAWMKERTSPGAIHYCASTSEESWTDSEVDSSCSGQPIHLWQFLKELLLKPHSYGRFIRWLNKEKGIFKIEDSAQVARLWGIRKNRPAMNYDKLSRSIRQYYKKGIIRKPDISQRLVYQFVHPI
# Procedure, shortened: as §1
# [6] = biological target: T5, ETV7 (Homo sapiens, UniProt Q9Y603 1-341)
# T5 sequence: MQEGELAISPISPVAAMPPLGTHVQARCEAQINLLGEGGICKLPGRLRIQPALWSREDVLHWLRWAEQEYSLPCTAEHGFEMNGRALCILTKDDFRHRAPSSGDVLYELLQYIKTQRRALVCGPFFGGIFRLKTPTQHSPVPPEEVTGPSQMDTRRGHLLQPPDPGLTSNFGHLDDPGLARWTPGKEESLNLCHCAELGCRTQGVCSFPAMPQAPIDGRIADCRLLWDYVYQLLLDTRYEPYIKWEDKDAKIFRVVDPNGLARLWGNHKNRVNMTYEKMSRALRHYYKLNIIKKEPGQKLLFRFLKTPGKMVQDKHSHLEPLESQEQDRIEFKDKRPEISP
# Procedure, shortened: as §1
# [7] = biological target: T6, ELF5 (Homo sapiens, UniProt Q9UKW6-2 1-255)
# T6 sequence: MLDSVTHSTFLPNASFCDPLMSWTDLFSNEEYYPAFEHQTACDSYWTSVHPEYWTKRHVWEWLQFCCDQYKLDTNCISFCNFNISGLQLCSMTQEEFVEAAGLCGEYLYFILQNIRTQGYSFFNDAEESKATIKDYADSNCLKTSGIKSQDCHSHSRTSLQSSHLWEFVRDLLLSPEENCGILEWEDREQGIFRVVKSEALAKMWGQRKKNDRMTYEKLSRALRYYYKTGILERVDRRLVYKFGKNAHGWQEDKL
# Procedure, shortened: as §1
# [8] = biological target: T7, ETV3 (Homo sapiens, UniProt P41162-2 1-143)
# T7 sequence: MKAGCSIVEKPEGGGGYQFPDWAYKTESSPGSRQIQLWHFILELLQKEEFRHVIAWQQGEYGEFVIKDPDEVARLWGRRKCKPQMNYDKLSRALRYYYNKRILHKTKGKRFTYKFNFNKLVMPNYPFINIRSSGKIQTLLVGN
# Procedure, shortened: as §1
# [9] = biological target: ETV6 (Homo sapiens, UniProt P41212 1-452)
# Procedure, shortened: as §1
# Chain of ETV1 (P50549 whole entry, the tested form may be a part): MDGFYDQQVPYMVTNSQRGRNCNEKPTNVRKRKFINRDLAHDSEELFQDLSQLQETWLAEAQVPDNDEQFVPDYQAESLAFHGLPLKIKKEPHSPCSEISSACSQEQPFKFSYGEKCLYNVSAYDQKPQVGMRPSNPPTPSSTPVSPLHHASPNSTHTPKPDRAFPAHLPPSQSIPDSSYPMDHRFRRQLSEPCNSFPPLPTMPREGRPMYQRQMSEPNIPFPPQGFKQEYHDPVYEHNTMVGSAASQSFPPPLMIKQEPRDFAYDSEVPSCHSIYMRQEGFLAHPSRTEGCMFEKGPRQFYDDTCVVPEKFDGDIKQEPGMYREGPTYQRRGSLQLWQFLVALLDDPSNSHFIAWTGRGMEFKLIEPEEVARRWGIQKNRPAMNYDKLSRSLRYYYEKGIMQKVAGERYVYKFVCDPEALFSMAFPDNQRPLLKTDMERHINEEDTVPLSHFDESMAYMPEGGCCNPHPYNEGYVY
# Chain of ETV6 (P41212 whole entry): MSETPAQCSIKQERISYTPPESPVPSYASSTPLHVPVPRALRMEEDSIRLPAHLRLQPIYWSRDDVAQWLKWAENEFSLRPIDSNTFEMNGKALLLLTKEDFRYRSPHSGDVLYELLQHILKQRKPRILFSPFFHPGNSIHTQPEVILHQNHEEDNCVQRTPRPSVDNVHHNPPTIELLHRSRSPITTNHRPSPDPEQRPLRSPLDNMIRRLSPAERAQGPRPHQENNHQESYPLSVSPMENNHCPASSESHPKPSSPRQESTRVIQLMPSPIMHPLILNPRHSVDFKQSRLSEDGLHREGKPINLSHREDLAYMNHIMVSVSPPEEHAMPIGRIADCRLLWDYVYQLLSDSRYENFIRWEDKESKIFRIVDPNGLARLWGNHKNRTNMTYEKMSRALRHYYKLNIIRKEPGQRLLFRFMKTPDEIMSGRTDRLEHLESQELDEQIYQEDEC
sequence,measurement,setting,value
GAAAAT,binding signal,[1],"1.02 fold enrichment (6-mer frequency, TF over GST control)"
same,binding signal,[2],"1.18 fold enrichment (6-mer frequency, TF over GST control)"
same,binding signal,[3],"1.15 fold enrichment (6-mer frequency, TF over GST control)"
same,binding signal,[4],"1.13 fold enrichment (6-mer frequency, TF over GST control)"
same,binding signal,[5],"1.05 fold enrichment (6-mer frequency, TF over GST control)"
same,binding signal,[6],"1.2 fold enrichment (6-mer frequency, TF over GST control)"
same,binding signal,[7],"1.17 fold enrichment (6-mer frequency, TF over GST control)"
same,binding signal,[8],"1.07 fold enrichment (6-mer frequency, TF over GST control)"
same,binding signal,[9],"1.19 fold enrichment (6-mer frequency, TF over GST control)"
